Compounds with a hit are over-represented: about 7.6% of the library has one in this group of screens.
Cy5 interf NS3h – Cy5 fluorescence quenchers or enhancers, artefact control for HCV NS3 helicase inhibitor project, biochemical, ChemBridge library, Cy5 readout. Cy5-dT15 DNA with NS3h, fluorescence interference; actives lie on both sides; signal over control mean, under 1 quenches. fluorescence interference ratio at 100 µM. 16,000 compounds, 6% hits. AID 720488, 2013;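 active = compound fluorescence over control fluorescence at most 0.8, a quencher, or at least a set upper limit, an enhancer; inactive = ratio between 0.8 and the set upper limit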
HCV NS3h FP – HCV NS3 helicase inhibitors, primary screen, biochemical, fluorescence polarization, ChemBridge library; inhibition, % at 100 µM; AID 687043, 2013; Hepatitis C virus NS3 helicase; 16,000 compounds, 1.6% hits; NS3h Cy5-dT15 DNA binding;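 active = inhibition above the average over every tested compound plus 3 SD, cut at about 40% in these data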
The depositor's hits bear a star.

SMILES	Cy5 interf NS3h	HCV NS3h FP
CC(=O)c1ccc(NC(=O)c2ccc3c(c2)OCCO3)cc1	0.97	-4
CC(=O)Nc1sc2c(c1C(=O)Nc1ccccc1C)CCC2	0.93	-4
O=C(CN(c1cccc(Br)c1)S(=O)(=O)c1ccccc1)N1CCCC1	1.1	2
O=C(N/N=C\c1cccc(O)c1)c1cncc(Br)c1	1	30
CCOc1ccc(/C=C2/SC(=S)NC2=O)cc1Cl	1	14
COc1ccc(NC(=S)NC(=O)c2ccc(Br)cc2)cc1	0.93	23
CC(Sc1ccc(Cl)cc1)C(=O)Nc1cccc2ccccc12 (stereo not drawn)	0.97	6
COc1ccc(C2C(=C(O)c3ccccc3)C(=O)C(=O)N2c2cccc([N+](=O)[O-])c2)c(OC)c1 (stereo not drawn)	1	7
CC(=O)c1ccc(N2CCC(C)CC2)c(F)c1	1	10
COc1cc(C(=O)Nc2ccc3oc(-c4ccc5ccccc5c4)nc3c2)cc(OC)c1OC	0.72*	22
CC1=NN(c2cccc(C(=O)O)c2)C(=O)/C1=C\c1ccc(-c2cc([N+](=O)[O-])ccc2C)o1	0.97	8
COc1ccc(/C=C2\SC(=S)N(CC(C)C)C2=O)c(OC)c1	0.87	15
O=C(NCC(c1ccccc1)c1ccccc1)Nc1ccc(Cl)cc1	1	3
O=C(CCN1C(=O)/C(=C/c2ccc(Cl)cc2)SC1=S)Nc1nccs1	1	13
O=C(CSc1nc2ccccc2s1)Nc1nc2ccccc2s1	0.97	8
Nc1ccccc1C(=O)N=Nc1c(O)[nH]c2ccccc12	1.1	0
Cc1ccc(Nc2nc(Nc3cccc([N+](=O)[O-])c3)nc(SC(=S)N3CCOCC3)n2)cc1	0.45*	-60
O=C(CSCc1ccc(F)cc1)Nc1ccccc1	0.93	7
C/C(=C\C(=O)c1ccc(C)cc1)Nc1ccc(I)cc1	1	3
Cc1ccc2oc(-c3ccc(NC(=O)Cc4ccccc4)cc3O)nc2c1	1	-18
COc1cc(C=Nc2ccc(S(N)(=O)=O)cc2)ccc1O	1.1	5
CC/C(C)=N\Oc1nc(N)nc(N(C)C)n1	1	0
COc1ccc(C(=O)N/C(=C\c2ccc(-c3cccc(Cl)c3)o2)C(=O)NCCCN2CCOCC2)cc1	0.84	22
O=C(Nc1ccc2c(c1)C(=O)N(c1ccccc1)C2=O)c1ccc2c(c1)C(=O)N(c1ccccc1)C2=O	1	-7
COc1ccc(NC(=O)CSc2nc3ccccc3[nH]2)c(OC)c1	0.71*	10
SMILES	Cy5 interf NS3h	HCV NS3h FP
O=C(Nc1cccc(NC(=S)NC(=O)c2ccco2)c1)c1cccc(Cl)c1	1.1	-6
COc1ccc(CC(=O)O/N=C(/N)c2ccncc2)cc1OC	1.2	4
O=C(O)CN1C(=O)/C(=C\c2ccc(OC(=O)c3ccc(Cl)cc3Cl)cc2)SC1=S	1	6
O=C1NC(=S)S/C1=C\c1ccc(C(=O)O)cc1	0.97	14
CCCCN=C1CC(C)(C)C(C(=O)OC)C(O)=C1C(=O)CCC (stereo not drawn)	1.1	0
Cc1cc(Nc2ccc(C)c(Cl)c2)n2ncnc2n1	0.74*	15
CC(C)CNC(=O)c1cccc(NC(=O)CN2C(=O)c3ccccc3C2=O)c1	1	21
CCOc1cc(C(=S)N2CCOCC2)ccc1OC(=O)c1cccc([N+](=O)[O-])c1	0.9	9
O=C1NC(=O)/C(=C\c2ccc(Oc3ccc(C(F)(F)F)cc3[N+](=O)[O-])c(Cl)c2)S1	0.99	12
Cc1ccc(S(=O)(=O)NCCOc2ccccc2Cl)cc1[N+](=O)[O-]	0.79*	5
CCOC(=O)C1=C(C)N=c2s/c(=C\c3ccc(F)cc3)c(=O)n2C1c1cccs1 (stereo not drawn)	0.9	8
Cc1ccc2ccc(S(=O)(=O)n3nc(C)cc3C)cc2c1	1	7
COc1ccc(N(CC(=O)Nc2ccc(C(=O)N3CCOCC3)cc2)S(=O)(=O)c2ccccc2)cc1	0.72*	13
COc1ccc(Br)cc1CN1CCN(S(C)(=O)=O)CC1	0.67*	8
Cc1ccc(N=C(NO)c2ccc(Cl)cc2Cl)cc1	0.68*	15
CCN1C(=O)/C(=C\c2cc(Br)ccc2OCc2ccccc2)SC1=S	1.1	0
CCc1ccccc1N1C(=O)/C(=C/c2cc(C)n(C)c2C)C(=O)NC1=S	1.2*	10
COc1cccc(C=C2C(=O)c3ccccc3C2=O)c1	1	24
COc1ccc(CCNC(=O)c2ccc(N(Cc3ccc(Cl)cc3)S(C)(=O)=O)cc2)cc1OC	0.75*	8
O=C(NC(=S)Nc1cccc(NC(=O)c2ccccc2Cl)c1)c1ccco1	0.87	44*
Cc1ccc(C(O)=Cc2nc3ccccc3[nH]c2=O)cc1	1	7
